CTSL1 counter-1 = blocks F. hepatica cathepsin L1 in PFM18AAP counter-screen; recombinant F. hepatica cathepsin L1, Z-Leu-Arg-MCA fluorescence; inhibition, % at 5.96 µM; hit rate 0.49% among 300,000; AID 1906;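 active means inhibition above the mean of all tested compounds plus 3 SD, set per screening campaign, cut at about 17% in these data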
Rin1-Abl PPI inh = human Rin1-Abl interaction inhibition; hit rate 0.4% among 360,000; AID 588664; inhibition, % at 7.35 µM; P00519+Q13671; TR-FRET Rin1/Abl binding, biochemical; in the data active means inhibition above about 5%, passing the limit was not always enough
PfM18AAP inh-1 = PfM18AAP enzyme inhibition. recombinant PfM18AAP, H-Glu-NHMec fluorogenic cleavage. inhibition, % at 7.35 µM. hit rate 1.2% among 290,000. AID 1822;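 active means inhibition above the campaign mean inhibition over all tested compounds plus 3 SD, cut at about 28% in these data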
Calb FLC = C. albicans growth modulation with fluconazole; C. albicans CaCi-2 (fluconazole-resistant clinical isolate) + fluconazole, Alamar Blue growth, 48 h; growth inhibition, % (no concentration beside the values); hit rate 0.57% among 300,000;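 active means growth inhibition above about 58% in most replicates, limit read from the data, passing the limit was not always enough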;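 further: all wells also contain fluconazole at 8 µg/ml as a sub-toxic cotreatment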
PfM18AAP inh-2 = confirmation of Plasmodium falciparum M18 aspartyl aminopeptidase inhibitors; shares compounds with PfM18AAP inh-1; recombinant PfM18AAP, H-Glu-NHMec fluorogenic cleavage; inhibition, % at 7.35 µM; hit rate 28% among 2,400;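 active means mean inhibition over replicate wells above the hit cutoff set for the earlier primary screen, cut at about 29% in these data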
CTSL1 counter-2 = counter-screen for PFM18AAP inhibitors: confirmation of human cathepsin L inhibitors; shares compounds with PfM18AAP inh-1; purified cathepsin L1, Z-Leu-Arg-MCA fluorescence; inhibition, % at 5.96 µM; 2,400 tested, under 10 active; AID 2178;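 active means average inhibition across replicates above the hit cutoff set in the earlier primary screen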
Target sequence (P07711 whole entry, looked up): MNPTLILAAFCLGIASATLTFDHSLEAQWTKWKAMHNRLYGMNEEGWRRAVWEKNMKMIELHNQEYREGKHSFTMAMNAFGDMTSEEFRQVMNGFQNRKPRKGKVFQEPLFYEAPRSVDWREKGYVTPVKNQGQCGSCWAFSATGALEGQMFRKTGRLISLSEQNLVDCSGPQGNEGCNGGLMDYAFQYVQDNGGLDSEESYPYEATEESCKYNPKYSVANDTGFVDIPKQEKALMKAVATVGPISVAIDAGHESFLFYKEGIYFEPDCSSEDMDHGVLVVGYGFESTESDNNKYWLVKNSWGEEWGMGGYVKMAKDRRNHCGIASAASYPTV
Of the large screens only hits and unclear results are named; the others gave an inactive call (follow-up assays come after a bar, where shown). Most compounds without a hit are left out; they make up all but 2.1% or so of the library.

O=C(NNc1nc2ccccc2s1)Nc1ccc(F)cc1	PfM18AAP inh-1 60 | PfM18AAP inh-2 34 | CTSL1 counter-2 inactive
CCOC(=O)c1c(-c2ccc(OC)cc2)csc1/N=C/C1=C(O)CCCC1=O	PfM18AAP inh-1 37 | PfM18AAP inh-2 inactive | CTSL1 counter-2 inactive
CCc1nc2ccc(C(=O)N(C)CCN(C)C)cn2c1N(C)CCC(C)C	none (no result: CTSL1 counter-1, PfM18AAP inh-1, Calb FLC)
O=C(Nc1cc(Cl)cc(Cl)c1)N1CCN(C(=O)C2CCCO2)CC1 (centres undefined)	none
COc1cc([N+](=O)[O-])ccc1NC(=S)Nn1cnnc1	PfM18AAP inh-1 83.8 | PfM18AAP inh-2 71.1 | CTSL1 counter-2 inactive
O=C1NC(=S)SC1=Cc1ccccn1	none (no result: CTSL1 counter-1, PfM18AAP inh-1, Calb FLC)
O=C1c2ccccc2C(=O)N1c1ncn[nH]1	PfM18AAP inh-1 44 | PfM18AAP inh-2 inactive | CTSL1 counter-2 inactive
COc1cccc(/C=N/Nc2nnc(C)n2N)c1OCc1ccccc1Cl	PfM18AAP inh-1 41 | PfM18AAP inh-2 inactive | CTSL1 counter-2 inactive
CCOC(=O)c1c(NC(=O)C2CCCO2)sc(C)c1C (centres undefined)	none
COc1cc(C(c2c(C)[nH][nH]c2=O)c2c(C)[nH][nH]c2=O)cc([N+](=O)[O-])c1O	none
Oc1oc(-c2cccc3ccccc23)nc1C=NCc1ccccc1	none (no result: CTSL1 counter-1, Rin1-Abl PPI inh, Calb FLC)
CCCCNC(=O)N(O)C1N(/N=C/c2ccco2)C(=S)SC1(C)C (centres undefined)	none (no result: CTSL1 counter-1, PfM18AAP inh-1, Calb FLC)
O=C(O[C@@H]1OC2COC(=O)c3cc(O)c(O)c(O)c3-c3c(cc(O)c(O)c3O)C(=O)O[C@@H]([C@H]1O)[C@@H]2O)c1cc(O)c(O)c(O)c1	Rin1-Abl PPI inh 68.7, PfM18AAP inh-1 62.5 | PfM18AAP inh-2 45.0 | CTSL1 counter-2 inactive
C#CC(=O)N(c1cc(OC)ccc1OC)C(C(=O)NC1CCCC1)c1cccs1 (centres undefined)	CTSL1 counter-1 34.2
Cc1cc(N2C(=O)C(O)=C(C(=O)c3ccco3)C2c2ccc([N+](=O)[O-])cc2)no1 (centres undefined)	none
Nn1cnnc1N/N=C/c1cccc(Cl)c1Cl	PfM18AAP inh-1 52 (no result: CTSL1 counter-1) | PfM18AAP inh-2 inactive | CTSL1 counter-2 inactive
CCN(Cc1ccccc1)Cc1c(C)[nH]c2c(C)c(C)ccc2c1=O	CTSL1 counter-1 47.5
CCCNc1c(NC(=O)c2cccs2)c(=O)oc2ccccc12	none
Cn1c(SCC(N)=O)nnc1-c1ccc(C(C)(C)C)cc1	none
COc1cc(C(=O)Nn2cnnc2)ccc1OC(F)F	PfM18AAP inh-1 45 | PfM18AAP inh-2 inactive | CTSL1 counter-2 inactive
C/C(=N/NC(=O)CNC(=O)COc1ccccc1)c1ccc(Cl)cc1	none
N#CC1=C(N)Oc2n[nH]c(-c3cccnc3)c2C1c1ccc([N+](=O)[O-])o1 (centres undefined)	PfM18AAP inh-1 33 | PfM18AAP inh-2 inactive | CTSL1 counter-2 inactive
Cc1cccc(C(=O)Nc2nnc(-c3ccncc3)o2)c1	none
CC(C)(C)C1CCC(=NNc2ncc(C(F)(F)F)cc2Cl)CC1 (centres undefined)	PfM18AAP inh-1 33 | PfM18AAP inh-2 inactive | CTSL1 counter-2 inactive
Cc1ccc(-c2n[nH]c(=S)n2C)cc1	none (no result: CTSL1 counter-1)
Cc1c(Cl)cccc1-n1c(-c2cccnc2)n[nH]c1=S	PfM18AAP inh-1 30.6
COCCNC(=O)CCCn1c(=O)c2ccccc2n(CC(=O)NCCC2=CCCCC2)c1=O	none (no result: CTSL1 counter-1)
O=C(c1ccc(Cl)c(S(=O)(=O)N2CCCCC2)c1)N1CCN(c2ccccc2)CC1	none
Cc1nonc1C(=O)N/N=C/c1ccc(O)c(O)c1	PfM18AAP inh-1 66.2 | PfM18AAP inh-2 65.6 | CTSL1 counter-2 inactive
Cc1cc(N)ncc1[N+](=O)[O-]	none (no result: CTSL1 counter-1, PfM18AAP inh-1, Calb FLC)
COc1ccc(N(C(=O)c2ccco2)C(C(=O)NC2CCCCC2)c2cccs2)cc1OC (centres undefined)	none
Cc1ccc(S(=O)(=O)Nc2cc(Cl)c(O)c3ncccc23)cc1	PfM18AAP inh-1 38.6 | PfM18AAP inh-2 inactive | CTSL1 counter-2 inactive
S=c1[nH]nc(COc2ccccc2)n1/N=C/c1ccccc1Br	PfM18AAP inh-1 35 | PfM18AAP inh-2 inactive | CTSL1 counter-2 inactive
COc1ccccc1C(=O)OCc1c(-c2ccccc2)ncc2ccccc12	none (no result: CTSL1 counter-1, PfM18AAP inh-1, Calb FLC)
O=c1c2ccccc2c(/C=N/c2ncn[nH]2)c(O)n1Cc1ccccc1	PfM18AAP inh-1 54 | PfM18AAP inh-2 inactive | CTSL1 counter-2 inactive
Cc1ccc(CNC(=O)CCn2cc(-c3ccc(C)cc3)nc2CCN)cc1	none (no result: PfM18AAP inh-1, Calb FLC)
COc1cccc(/C=N/n2c(N)c(S(=O)(=O)c3cccs3)c3nc4ccccc4nc32)c1OC	none
O=C(NNc1nc2ccccc2s1)Nc1ccc(Cl)c(Cl)c1	PfM18AAP inh-1 60 | PfM18AAP inh-2 49 | CTSL1 counter-2 inactive
N#CC[C@H](Cc1ccccc1)N1CCN(CCc2ccccc2)CCC1=O	PfM18AAP inh-1 33 | PfM18AAP inh-2 inactive | CTSL1 counter-2 inactive
N#CC1=C(N)SC(N)=C(C#N)C1Cc1ccccc1	PfM18AAP inh-1 43 | PfM18AAP inh-2 inactive | CTSL1 counter-2 inactive
CCOC(=O)c1sc(NC(=O)c2ccc(S(=O)(=O)N(C)C)cc2)nc1C	none
Cc1oc(-c2cccs2)nc1CN1CCN(CCC(C)C)C(CCO)C1 (centres undefined)	none
O=C(NCCCc1ccccc1)c1cncc(Br)c1	none
N/C(=N\N=C\c1ccc(O)c(O)c1)c1nonc1N	PfM18AAP inh-1 42.7 | PfM18AAP inh-2 inactive | CTSL1 counter-2 inactive
O=C(O)c1csc(N/N=C/c2ccc(Br)cc2)n1	PfM18AAP inh-1 33.2 (no result: CTSL1 counter-1) | PfM18AAP inh-2 inactive | CTSL1 counter-2 inactive
S=c1nc(-c2ccccc2)[nH]c2ccc(Br)cc12	none (no result: Calb FLC)
Cc1ccc(CNS(=O)(=O)c2ccc(-n3cccn3)cc2)cc1	none (no result: CTSL1 counter-1, PfM18AAP inh-1, Calb FLC)
O=C(Nc1cccc2cccnc12)c1cc(F)c(F)cc1Cl	none
CCN(CC)S(=O)(=O)c1ccc(N2CC(C(=O)NC3(C)CCS(=O)(=O)C3)CC2=O)cc1 (centres undefined)	none (no result: CTSL1 counter-1, PfM18AAP inh-1, Calb FLC)
Oc1ccc(C2=CSC3=NCCN23)cc1O	PfM18AAP inh-1 55.2
CC1CCN(c2ccc3nnc(CCC(=O)N4CCCCC4)n3n2)CC1	none
Fc1ccc(/C=N/n2cnn(Cc3ccccc3Cl)c2=S)cc1	PfM18AAP inh-1 40.9 | PfM18AAP inh-2 inactive | CTSL1 counter-2 inactive
CCOC(=O)c1cnc2c(C(=O)OC)cccc2c1NCc1ccco1	PfM18AAP inh-1 41 | PfM18AAP inh-2 inactive | CTSL1 counter-2 inactive
COc1cccc(C(=O)Nc2nnc(-c3ccc(Cl)cc3)o2)c1	none (no result: PfM18AAP inh-1)
N#CC1=C(N)SC(N)=C(C#N)C1c1c(Cl)cccc1Cl	PfM18AAP inh-1 46 | PfM18AAP inh-2 inactive | CTSL1 counter-2 inactive
O=C(NNc1nc2ccccc2s1)C1CC1	PfM18AAP inh-1 56 | PfM18AAP inh-2 inactive | CTSL1 counter-2 inactive
OCCN1CCN(Cc2cc(Cl)c3cccnc3c2O)CC1	Calb FLC 102.8
Cc1ccc(NC(=S)Nn2cnnc2)c(C)c1	PfM18AAP inh-1 71.8, Calb FLC 82.3 (no result: CTSL1 counter-1) | PfM18AAP inh-2 65.0 | CTSL1 counter-2 inactive
Cc1cc(C)cc(OCC(=O)NNC(=O)c2ccccn2)c1	none (no result: CTSL1 counter-1, PfM18AAP inh-1, Calb FLC)
CCOC(=O)C1(C)CCCN1C(=O)c1ccc(F)c(Cl)c1 (centres undefined)	none (no result: CTSL1 counter-1, PfM18AAP inh-1, Calb FLC)

Screening results deposited in PubChem BioAssay by several laboratories.
